Measurements from publication PMC7862700, “An all-to-all approach to the identification of sequence-specific readers for epigenetic DNA modifications on cytosine”.

Assays:
Assay in all cases: DAPPL (digital affinity profiling via proximity ligation, sequencing); 10 mM Tris-HCl pH 7.5, 50 mM NaCl, 1 mM DTT, 4% glycerol, room temperature, 30 min; GST-TFs on glutathione beads, 16-mer random dsDNA library, 0.1% formaldehyde crosslink after washing; high values mean tight binding
Conditions in all cases: protein: recombinant; tags: N-terminal GST; dsDNA, one strand shown
ERF = molecular target: T1, ERF (Homo sapiens, UniProt P50548 1-548)
T1 sequence: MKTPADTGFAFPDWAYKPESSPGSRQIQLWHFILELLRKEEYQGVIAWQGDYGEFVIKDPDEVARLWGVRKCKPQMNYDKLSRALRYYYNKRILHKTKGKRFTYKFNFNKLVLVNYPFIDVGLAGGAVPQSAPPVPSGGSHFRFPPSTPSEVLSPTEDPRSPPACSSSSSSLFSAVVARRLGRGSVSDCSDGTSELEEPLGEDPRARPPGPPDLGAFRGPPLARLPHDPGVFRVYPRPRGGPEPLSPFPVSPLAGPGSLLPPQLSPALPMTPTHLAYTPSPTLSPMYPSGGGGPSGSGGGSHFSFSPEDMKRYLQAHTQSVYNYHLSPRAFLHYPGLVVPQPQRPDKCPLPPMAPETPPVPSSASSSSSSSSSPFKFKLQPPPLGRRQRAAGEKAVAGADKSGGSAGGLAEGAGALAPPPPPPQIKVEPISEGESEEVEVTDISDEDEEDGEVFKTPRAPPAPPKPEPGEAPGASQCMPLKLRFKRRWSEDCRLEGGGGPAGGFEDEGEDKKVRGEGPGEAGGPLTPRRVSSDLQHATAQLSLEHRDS
Procedure, shortened: (§1)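 Human transcription factors fused to GST were expressed in yeast, captured on glutathione beads, given DNA barcodes and pooled with a GST-only negative control. Pools were incubated with 200 nmole of a 16-mer random double-stranded DNA library in Tris/NaCl/DTT/glycerol buffer at room temperature for 30 min. They were then washed, crosslinked with 0.1% formaldehyde, proximity-ligated (BsaI/T4 ligase, 1 h, 37 °C), PCR-amplified and sequenced on an Illumina NextSeq500. Binding signal is each 6-mer's read frequency for a factor divided by its frequency for the GST control.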

ETV3L = molecular target: T2, ETV3L (Homo sapiens, UniProt Q6ZN32 1-361)
T2 sequence: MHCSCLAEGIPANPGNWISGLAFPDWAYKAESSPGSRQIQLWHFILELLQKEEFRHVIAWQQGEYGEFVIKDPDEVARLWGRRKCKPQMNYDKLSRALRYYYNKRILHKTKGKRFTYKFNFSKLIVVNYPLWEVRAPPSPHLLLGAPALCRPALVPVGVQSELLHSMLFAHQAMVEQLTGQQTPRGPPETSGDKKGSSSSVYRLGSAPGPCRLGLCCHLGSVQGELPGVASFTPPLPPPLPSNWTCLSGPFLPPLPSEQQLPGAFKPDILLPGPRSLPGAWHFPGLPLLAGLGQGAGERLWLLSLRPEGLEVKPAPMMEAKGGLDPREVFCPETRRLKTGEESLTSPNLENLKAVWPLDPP
Procedure, shortened: as §1

ETS2 = molecular target: T3, ETS2 (Homo sapiens, UniProt P15036 1-469)
T3 sequence: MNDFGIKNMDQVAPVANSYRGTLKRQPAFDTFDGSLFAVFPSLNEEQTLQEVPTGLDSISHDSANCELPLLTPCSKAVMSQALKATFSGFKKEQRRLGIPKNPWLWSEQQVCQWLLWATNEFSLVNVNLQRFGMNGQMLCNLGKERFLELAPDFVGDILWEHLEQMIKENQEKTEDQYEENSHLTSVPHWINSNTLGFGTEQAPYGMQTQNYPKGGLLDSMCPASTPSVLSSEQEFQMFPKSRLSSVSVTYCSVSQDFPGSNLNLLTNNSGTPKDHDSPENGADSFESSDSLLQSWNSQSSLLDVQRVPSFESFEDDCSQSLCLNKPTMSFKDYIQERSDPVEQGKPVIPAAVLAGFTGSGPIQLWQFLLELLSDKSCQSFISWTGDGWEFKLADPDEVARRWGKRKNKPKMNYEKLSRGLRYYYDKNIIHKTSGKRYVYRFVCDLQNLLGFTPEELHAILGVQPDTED
Procedure, shortened: as §1

SPDEF = molecular target: T4, SPDEF (Homo sapiens, UniProt O95238 1-335)
T4 sequence: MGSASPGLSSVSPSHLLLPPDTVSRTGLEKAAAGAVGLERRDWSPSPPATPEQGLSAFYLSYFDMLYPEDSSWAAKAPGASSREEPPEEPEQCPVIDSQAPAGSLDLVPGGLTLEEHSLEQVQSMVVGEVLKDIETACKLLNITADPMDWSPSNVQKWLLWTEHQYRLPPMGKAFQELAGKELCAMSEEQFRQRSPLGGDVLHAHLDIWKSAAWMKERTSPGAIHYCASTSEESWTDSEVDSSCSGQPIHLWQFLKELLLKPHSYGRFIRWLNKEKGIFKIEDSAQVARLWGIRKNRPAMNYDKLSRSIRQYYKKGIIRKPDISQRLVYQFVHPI
Procedure, shortened: as §1

ETV7 = molecular target: T5, ETV7 (Homo sapiens, UniProt Q9Y603 1-341)
T5 sequence: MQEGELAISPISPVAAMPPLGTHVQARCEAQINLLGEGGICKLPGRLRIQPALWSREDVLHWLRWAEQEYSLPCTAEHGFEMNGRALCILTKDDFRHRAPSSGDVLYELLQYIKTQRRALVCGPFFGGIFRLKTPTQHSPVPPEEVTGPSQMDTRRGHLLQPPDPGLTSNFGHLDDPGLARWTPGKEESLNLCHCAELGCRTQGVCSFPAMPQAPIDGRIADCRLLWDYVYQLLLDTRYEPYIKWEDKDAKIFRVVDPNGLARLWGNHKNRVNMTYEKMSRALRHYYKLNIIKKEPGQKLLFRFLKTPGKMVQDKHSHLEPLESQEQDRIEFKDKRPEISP
Procedure, shortened: as §1

ELF5 = molecular target: T6, ELF5 (Homo sapiens, UniProt Q9UKW6-2 1-255)
T6 sequence: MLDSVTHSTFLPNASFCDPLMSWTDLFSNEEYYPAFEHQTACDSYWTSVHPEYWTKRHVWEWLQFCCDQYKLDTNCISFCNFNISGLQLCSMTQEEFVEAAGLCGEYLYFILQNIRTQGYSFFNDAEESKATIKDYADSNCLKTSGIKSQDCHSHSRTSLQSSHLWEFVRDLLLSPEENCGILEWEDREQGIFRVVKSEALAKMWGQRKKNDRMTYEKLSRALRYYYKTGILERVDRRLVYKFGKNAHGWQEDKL
Procedure, shortened: as §1

ETV3 = molecular target: T7, ETV3 (Homo sapiens, UniProt P41162-2 1-143)
T7 sequence: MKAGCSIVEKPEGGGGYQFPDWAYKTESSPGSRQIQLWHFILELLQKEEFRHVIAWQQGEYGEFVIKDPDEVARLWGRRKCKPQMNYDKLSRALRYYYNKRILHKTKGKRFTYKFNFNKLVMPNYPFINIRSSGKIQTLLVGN
Procedure, shortened: as §1

ETV6 = ETV6 (Homo sapiens, UniProt P41212 1-452)
Sequence of ETV6 (P41212 whole entry): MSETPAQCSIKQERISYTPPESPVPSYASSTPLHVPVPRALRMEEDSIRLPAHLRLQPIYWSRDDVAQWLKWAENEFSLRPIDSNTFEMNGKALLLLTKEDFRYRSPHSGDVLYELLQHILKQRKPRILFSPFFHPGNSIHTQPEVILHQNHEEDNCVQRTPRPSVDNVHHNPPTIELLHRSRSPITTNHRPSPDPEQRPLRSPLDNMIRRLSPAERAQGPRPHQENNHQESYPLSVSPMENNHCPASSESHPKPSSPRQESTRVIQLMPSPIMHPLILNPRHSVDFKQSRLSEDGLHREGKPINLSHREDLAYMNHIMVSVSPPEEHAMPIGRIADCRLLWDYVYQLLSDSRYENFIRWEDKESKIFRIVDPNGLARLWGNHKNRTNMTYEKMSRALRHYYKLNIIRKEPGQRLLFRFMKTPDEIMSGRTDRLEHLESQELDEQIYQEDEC
Procedure, shortened: as §1

| Sequence | binding signal (ERF) | binding signal (ETV3L) | binding signal (ETS2) | binding signal (SPDEF) | binding signal (ETV7) | binding signal (ELF5) | binding signal (ETV3) | binding signal (ETV6) |
| --- | --- | --- | --- | --- | --- | --- | --- | --- |
| CCTCAA | 1.32 fold enrichment (6-mer frequency, TF over GST control) | 1.58 fold enrichment (6-mer frequency, TF over GST control) | 1.39 fold enrichment (6-mer frequency, TF over GST control) | 1.38 fold enrichment (6-mer frequency, TF over GST control) | 1.27 fold enrichment (6-mer frequency, TF over GST control) | 1.52 fold enrichment (6-mer frequency, TF over GST control) | 1.48 fold enrichment (6-mer frequency, TF over GST control) | 1.42 fold enrichment (6-mer frequency, TF over GST control) |
| GTTCCA | 1 fold enrichment (6-mer frequency, TF over GST control) | 1.04 fold enrichment (6-mer frequency, TF over GST control) | 1.13 fold enrichment (6-mer frequency, TF over GST control) | 1.1 fold enrichment (6-mer frequency, TF over GST control) | 1.12 fold enrichment (6-mer frequency, TF over GST control) | 1.07 fold enrichment (6-mer frequency, TF over GST control) | 1.04 fold enrichment (6-mer frequency, TF over GST control) | 1.04 fold enrichment (6-mer frequency, TF over GST control) |
| GTTACT | 1.24 fold enrichment (6-mer frequency, TF over GST control) | 1.1 fold enrichment (6-mer frequency, TF over GST control) | 1.21 fold enrichment (6-mer frequency, TF over GST control) | 1.18 fold enrichment (6-mer frequency, TF over GST control) | 1.25 fold enrichment (6-mer frequency, TF over GST control) | 1.17 fold enrichment (6-mer frequency, TF over GST control) | 1.28 fold enrichment (6-mer frequency, TF over GST control) | 1.21 fold enrichment (6-mer frequency, TF over GST control) |
| CGTATG | 1.02 fold enrichment (6-mer frequency, TF over GST control) | 1.07 fold enrichment (6-mer frequency, TF over GST control) | 1.11 fold enrichment (6-mer frequency, TF over GST control) | 1.05 fold enrichment (6-mer frequency, TF over GST control) | 1.03 fold enrichment (6-mer frequency, TF over GST control) | 1.04 fold enrichment (6-mer frequency, TF over GST control) | 1.13 fold enrichment (6-mer frequency, TF over GST control) | 1.02 fold enrichment (6-mer frequency, TF over GST control) |
| CGCTCT | 1.3 fold enrichment (6-mer frequency, TF over GST control) | 1.37 fold enrichment (6-mer frequency, TF over GST control) | 1.31 fold enrichment (6-mer frequency, TF over GST control) | 1.25 fold enrichment (6-mer frequency, TF over GST control) | 1.18 fold enrichment (6-mer frequency, TF over GST control) | 1.24 fold enrichment (6-mer frequency, TF over GST control) | 1.25 fold enrichment (6-mer frequency, TF over GST control) | 1.26 fold enrichment (6-mer frequency, TF over GST control) |
| ACCTTG | 1.31 fold enrichment (6-mer frequency, TF over GST control) | 1.23 fold enrichment (6-mer frequency, TF over GST control) | 1.27 fold enrichment (6-mer frequency, TF over GST control) | 1.27 fold enrichment (6-mer frequency, TF over GST control) | 1.22 fold enrichment (6-mer frequency, TF over GST control) | 1.11 fold enrichment (6-mer frequency, TF over GST control) | 1.25 fold enrichment (6-mer frequency, TF over GST control) | 1.17 fold enrichment (6-mer frequency, TF over GST control) |
| GTATGC | 1.05 fold enrichment (6-mer frequency, TF over GST control) | 1.23 fold enrichment (6-mer frequency, TF over GST control) | 1.24 fold enrichment (6-mer frequency, TF over GST control) | 1.18 fold enrichment (6-mer frequency, TF over GST control) | 1.27 fold enrichment (6-mer frequency, TF over GST control) | 1.11 fold enrichment (6-mer frequency, TF over GST control) | 1.24 fold enrichment (6-mer frequency, TF over GST control) | 1.09 fold enrichment (6-mer frequency, TF over GST control) |
| TACCGA | 1.05 fold enrichment (6-mer frequency, TF over GST control) | 1.13 fold enrichment (6-mer frequency, TF over GST control) | 1.12 fold enrichment (6-mer frequency, TF over GST control) | 1.12 fold enrichment (6-mer frequency, TF over GST control) | 1.01 fold enrichment (6-mer frequency, TF over GST control) | 1.08 fold enrichment (6-mer frequency, TF over GST control) | 1.09 fold enrichment (6-mer frequency, TF over GST control) | 1.09 fold enrichment (6-mer frequency, TF over GST control) |
